Screening data (PubChem)
HEK293 viab – counter-screen for SNCA expression inhibitors: cell viability; HEK-293-SNCA-luc viability, GF-AFC fluorescence, 24 h; Potency, µM (top dose mostly 57.1 µM), for the others: at the highest dose activity change, negative = cytotoxicity, most hits filed as cytotoxic; actives 0.12% (n = 150,000); AID 1671193;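 further: potency means the concentration at half of the fitted maximal effect; 0% = DMSO-treated cells and -100% = medium-only wells without cells; nearly all actives have a fitted effect of over 30% in size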
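Cytotoxicity counterscreen: after 24 h compound treatment of genome-edited SNCA-luciferase HEK-293 cells, live-cell protease substrate GF-AFC read by fluorescence after 30 min; activity scaled between DMSO (0%) and medium-only (-100%), curves Hill-fitted.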
IP6K1 inh – IP6K1 kinase inhibition. Q92551. IP6K1 kinase, ADP-Glo luminescence, 2 h; active compounds read low. activity change, % (series mostly up to about 58 µM). actives 0.81% (n = 140,000). AID 1645851; in the data active means activity change below about -25%; further: on the % scale 0 is the no-effect control and ±100 the full control effect
Target sequence (Q92551 whole entry, looked up): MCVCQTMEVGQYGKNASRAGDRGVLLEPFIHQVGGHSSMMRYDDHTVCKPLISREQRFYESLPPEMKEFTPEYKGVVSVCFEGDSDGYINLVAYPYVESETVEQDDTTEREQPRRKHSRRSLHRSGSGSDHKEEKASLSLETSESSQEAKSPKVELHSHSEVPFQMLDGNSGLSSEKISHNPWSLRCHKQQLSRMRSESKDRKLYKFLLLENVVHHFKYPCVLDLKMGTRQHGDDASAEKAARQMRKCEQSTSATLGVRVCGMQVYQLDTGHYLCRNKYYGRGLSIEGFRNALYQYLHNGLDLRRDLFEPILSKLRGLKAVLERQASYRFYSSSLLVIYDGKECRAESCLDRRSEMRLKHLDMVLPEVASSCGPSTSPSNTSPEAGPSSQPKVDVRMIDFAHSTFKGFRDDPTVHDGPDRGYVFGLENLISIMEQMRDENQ
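ADP-Glo luminescence measures ADP made by human IP6K1 during a 2 h RT reaction with ATP/IP6 (mix at 1.3 mM/130 uM); top library doses 57.5 and 19.1 uM final.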
KDM5B inh – blocks human KDM5B histone demethylase activity. Q9UGL1. KDM5B demethylase, FDH-coupled NADH fluorescence (FDH is formaldehyde dehydrogenase). Potency, µM (titrated, usually from 57.7 µM), usual class: inhibitors. actives 2.6% (n = 220,000); further: potency means the concentration at half of the fitted maximal effect; 0% is about no effect; nearly all actives have a fitted effect of over 70% in size
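Inhibition is measured as reduced NADH fluorescence generation from FDH coupling to formaldehyde release. Truncated KDM5BΔAP at 200 nM final acts on H3K4me3 peptide (12.5 µM in substrate mix) in pH 7.5 HEPES buffer with Tween-20, 30 min, room temperature.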
SNCA expr inh – reduces expression of the alpha-synuclein gene; HEK-293 SNCA-luciferase knock-in, luminescence, 24 h; Potency, µM (top dose mostly 57.2 µM), for the others: at the top dose activity change, negative = inhibition, actives largely listed as inhibitors; actives 0.17% (n = 140,000); AID 1671194;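 further: potency means the concentration at half of the fitted maximal effect; plate controls were DMSO cells for no effect and cell-free wells for full effect; nearly all actives have a fitted effect of over 45% in size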
Numbers without * were called inactive; i = inactive; ? = inconclusive; / = no result given; [ ] = another dose, or the depositor's remark. Shown are actives, neighbours in structure and some others; about 2.9% of the full set was active somewhere. Unless noted, the call rests on the fitted dose curve; in most records, active means well fitted curve in the direction sought with a large enough effect; inconclusive means small, poorly fitted or top-dose-only effect, or another doubt; inactive means no such curve, though single readings can be large; an effect the other way counts as inactive or inconclusive.

SMILES	HEK293 viab	IP6K1 inh	KDM5B inh	SNCA expr inh
COCCNC[C@@H]1C=C(C)[C@H](Cc2nnc(-c3ccc(OC)cc3)o2)C[C@H]1C(C)C	31.6µM*	21.7	i	?
O=C(CN1CCN(c2ccc(C(F)(F)F)cn2)CC1)NC1CC1	/	/	i	/
CCOc1ccc(-c2cc3c(=O)n(CCNC(=O)c4ccoc4)ccn3n2)cc1	-1.3%	-5.0	22.4µM*	78.7%
O=c1c2ccccc2nc(SCc2nc3ccccc3o2)n1CCCO	/	/	i	/
CN(C)c1cccc(C(=O)NC2CCN(c3cc(-c4ccc(Cl)cc4)[nH]n3)CC2)c1	-4.7%	15.6	31.6µM*	177.5%
Cc1ncsc1CN1CCc2nc(N3CCN(C)CC3)[nH]c(=O)c2CC1	5.0%	12.6	i	7.1%
Cc1ccc(C(=O)N(C)C2CCc3nn(CC4CC4)c(=O)n3CC2)c(=O)[nH]1 (centres undefined)	7.6%	-7.2	?	-22.5%
CC(C)n1cc(CN2CCCC23CCN(c2ccc(C(F)(F)F)cn2)CC3)cn1	-22.0%	16.0	?	-10.6%
O=C(CCN1C(=O)NC2(CCCC2)C1=O)Nc1cnc2ccccc2c1	/	/	i	/
CCC(C)S(=O)(=O)c1oc(-c2cccs2)nc1S(=O)(=O)c1ccccc1 (centres undefined)	2.82µM*	-2.4	i	?
Cc1ccc(CC(=O)N2CCCN(c3cc(-c4ccccc4)[nH]n3)CC2)cc1	-14.6%	-7.5	28.2µM*	?
O=C(Nc1ccc2c(c1)CCC2)c1c(F)c(F)c(F)c(F)c1F	/	/	i	/
CN(C)c1ccc(-c2nnc([C@H]3CCN(Cc4ccco4)C3)o2)cc1	-8.7%[87.6 µM]	2.1	?	32.0%[87.6 µM]
CC(=O)Nc1ccc(C(=O)NC2CCN(c3cc(-c4cccs4)[nH]n3)C2)cc1 (centres undefined)	-1.1%	5.3	17.8µM*	?
Cc1cccn2c(CNC(=O)CCc3cc4n(n3)CCCNC4)cnc12	-7.5%	-6.9	25.1µM*	23.9%
O=C(NCc1ccc2c(c1)OCO2)c1nc(-c2cccc(C(F)(F)F)c2)c2cnccn12	-7.0%	0.8	28.2µM*	-16.2%
CC(C)(C)c1ccc(C(=O)NCc2nnc3c(-c4nc(C5CC5)no4)cccn23)cc1	-0.7%	-0.4	?	1.3%
O=C(NCC1CN(Cc2ccncc2)CC12CN(c1ccccc1)C2)Nc1ccccc1 (centres undefined)	1.3%[87.6 µM]	2.9	?	-3.2%[87.6 µM]
CN(C)c1ccc(-c2nnc([C@H]3CCN(CC4CC4)C3)o2)cc1	-2.9%[87.6 µM]	5.4	31.6µM*	-11.6%[87.6 µM]
Cn1nccc1C(=O)N[C@@H]1CN(c2ncccn2)C[C@H]1CO	-2.9%	4.0	?	-15.1%
CCOc1ccccc1C(=O)NC(C)C(=O)N1CCN(c2ccccn2)CC1 (centres undefined)	8.4%	1.2	22.4µM*	?
Cc1cc(N2CCC(c3nccn3Cc3ccccn3)CC2)nc2ccccc12	-0.9%	-8.6	31.6µM*	-11.2%
COc1ccccc1CCC(=O)N[C@@H]1CN(c2ccncn2)C[C@H]1CN(C)C	-10.4%	-4.6	i	-7.8%
COC[C@@H]1CN(c2cnccn2)C[C@H]1C(=O)NCc1ccccc1OC	-2.2%	18.6	22.4µM*	-3.6%
CCCOc1ccccc1C(=O)N1CCc2onc(-c3ccccc3)c2C1	-13.6%	-0.2	i	6.9%
SMILES	HEK293 viab	IP6K1 inh	KDM5B inh	SNCA expr inh
COCc1ccc2c(c1)c(OC(C)(C)C(=O)NCCN1CCOCC1)nn2CCC(C)C	1.6%	-0.7	25.1µM*	25.7%
CCOC(=O)c1oc2cc(OC(=O)c3ccccc3OC)ccc2c(=O)c1-c1ccc(OC)cc1	/	/	i	/
O=C(OCc1ccc(Cl)cc1Cl)c1ccccc1Oc1ccccc1	/	/	i	/
O=C(Nc1ccc2c(c1)CN(C(=O)COc1ccccc1)CCO2)C1CC1	-4.3%	-11.8	/	-10.7%
CCCN1CCc2[nH]cnc2C12CCN(C(=O)c1cnn3ccccc13)CC2	1.6%	5.4	25.1µM*	5.7%
Fc1ccc(CN2CCCC3(CCN(c4cnccn4)C3)C2)cc1F (centres undefined)	3.1%	-2.4	28.2µM*	-12.2%
O=C(Nc1cccc(F)c1)Nc1ccnn1C1CCN(C(=O)CCN2CCCO2)CC1	/	/	i	/
O=C1[C@@H]2C[C@@H](CN2Cc2cnc3ccccc3c2)Oc2ccccc2N1CC1CC1	?	-9.0	44.7µM*	-25.9%[87.6 µM]
CC(C(=O)Nc1ccc(Cl)cc1)N1CCN(c2ccc([N+](=O)[O-])c3cnccc23)CC1 (centres undefined)	/	/	i	/
CCOc1ccc(C(=O)Nc2ccc3oc(-c4cccc(I)c4)nc3c2)cc1	/	/	i	/
O=C(C1CC(=O)N(c2n[nH]c3cccc(F)c23)C1)N1CCN(c2cccc(Cl)c2)CC1 (centres undefined)	2.7%	-11.8	?	0.3%
CCc1noc(-c2ccn3c(CNC(=O)c4cc(Cl)ccc4OC)nnc3c2)n1	-7.8%	20.0	i	2.6%
CCC1(CC)CCN(C(=O)CC2COc3ccc(C(=O)N(C)C)cc3N2C)C1 (centres undefined)	-4.4%	11.3	i	-26.2%
CC(=O)Oc1c(-c2ccc(NC(=O)c3ccco3)cc2)c(-c2cccc(F)c2)nn1-c1ccc(C)cc1	0.0%	15.8	?	6.2%
Cc1ccc(NC(=O)C2CC(=O)N(c3n[nH]c4cccc(F)c34)C2)nc1 (centres undefined)	-10.6%	-10.0	i	1.0%
CN(C)C(=O)N1CCCn2nc(CNC(=O)c3sccc3N)cc2C1	0.6%	21.2	35.5µM*	5.2%
CC(=O)N1CCN(C(=O)c2ccc(-c3ncc4cnc(-c5cccc(F)c5)cn34)cc2)CC1	0.1%	-11.6	?	-1.9%
O=C(c1ccc(N2CCCC2)nc1)N1CCC(N2CCOCC2)CC1	-13.5%	1.2	?	-17.9%
COc1ccc(NC(=O)C2CC(=O)N(c3n[nH]c4cccc(F)c34)C2)cc1 (centres undefined)	2.1%	7.1	25.1µM*	-0.4%
C=CCNC(=O)N1CC[C@H]2CC(=O)N(C3CC3)CC[C@H]2C1	0.2%[87.6 µM]	4.3	i	-13.6%[87.6 µM]
COCCNc1ncccc1-c1cc(-c2ccccc2)nc2c(C)noc12	5.1%[87.6 µM]	-7.0	31.6µM*	-17.8%[87.6 µM]
Cc1ccc(-n2[nH]c(CSc3nnnn3-c3ccccc3)cc2=O)cc1	/	/	i	/
Cc1ccc(Sc2c(C)nn(C(=O)c3ccc(Br)cc3)c2C)cc1	-7.5%	-8.5	i	3.8%
COc1ccc(CN2CC[C@H]3CN(C)CC[C@H]3CC2=O)cc1	2.0%[87.6 µM]	-5.8	i	?
CC(C)CS(=O)(=O)c1oc(-c2ccc(F)cc2)nc1S(=O)(=O)c1ccccc1	4.47µM*	-12.3	?	?
Cc1cc(Nc2cc(N3CCN(C)CC3)nc(/C=C/c3ccccc3)n2)n[nH]1	29.9µM*	-2.1	/	/
CN(C)c1ccc(CN2CCC3(CC2)CC(=O)c2ccccc2O3)cc1	-9.2%	8.5	i	24.8%
O=C(NCc1nnc2ccc(-c3ccccc3)nn12)c1ccncc1	3.9%	-4.9	28.2µM*	?
